# Measured values as given in PubChem BioAssay (Tox21).
# Several values for one entry are separate records, joined by “and”; a condition that tells them apart may be missing. Equal entries are not always repeated. Records with an inconclusive call do not appear. Where a call stands in place of a potency, no number is given. Values without a mark were called inactive. Activity calls are given as the source filed them. Calls come from the whole dose curve; as a rule, active = well fitted cell-killing curve with a large enough effect in the repeat runs; inconclusive = weak or mixed curves, or effect the other way; inactive = flat fitted curve, though single readings scatter.
# How the values were obtained:
# [1] = cAMP Responsive Elements (CRE) small molecule antagonists, cell-based qHTS assay: qHTS cell viability counter screen (AID 2060913); settings: CRE-bla HEK293T viability, CellTiter-Glo luminescence, 5 h; series mostly up to 92.4 µM; note: nearly all actives have a fitted effect of over 40% in size
# Summary of the method: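 HEK293T CRE-bla, 2,000 cells/well, 18 h preincubation; cpd in DMSO + NKH477 0.25 uM final, 3 h 37 C/5% CO2; LiveBLAzer 2 h RT, then CellTiter-Glo 30 min RT, luminescence.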
# [2] = cAMP Responsive Elements (CRE) small molecule agonists, cell-based qHTS assay: qHTS cell viability counter screen (AID 2060914); settings: CRE-bla HEK293T viability, CellTiter-Glo luminescence, 5 h; series mostly up to 92.4 µM;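 note: viability read after 3 h of compound exposure; nearly all actives have a fitted effect of over 50% in size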
# Summary of the method: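 CRE-bla HEK293T cells in 10% dialyzed FBS medium were exposed to compounds for 3 h at 37C after 18 h plating. CellTiter-Glo was then added in the same wells, and luminescence was read after 30 min at room temperature.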
# Potency is the fitted concentration of half-maximal effect.
SMILES,Potency [1],Potency [2],"viability change, negative = cytotoxic [1]","activity change, negative = cytotoxicity [2]"
CCCCCCCC#N,inactive,inactive,–,–
BrCc1cccc(Oc2ccccc2)c1,inactive,inactive,–,–
O=C(O)C(Cc1cc(I)c(O)c(I)c1)c1ccccc1 (configuration not stated),inactive,inactive,–,–
CNCCCN1c2ccccc2CCc2ccccc21,inactive,inactive,–,–
Cc1ccccc1N=Nc1ccc(N=Nc2c(O)ccc3ccccc23)c(C)c1,inactive,inactive,–,–
CC(=O)SCc1ccco1,inactive,inactive,–,–
O=C(O)c1cccc(Cl)n1,inactive,inactive,–,–
CCCc1ccccc1O,inactive,inactive,–,–
CN1C(CCl)Nc2cc(Cl)c(S(N)(=O)=O)cc2S1(=O)=O (configuration not stated),inactive,inactive,–,–
Cc1ccnc2c1NC(=O)c1cccnc1N2C1CC1,inactive,inactive,–,–
CCS(=O)(=O)CCn1c([N+](=O)[O-])cnc1C,inactive,inactive,–,–
CC1=CC(O)CC(C)(C)C1 (configuration not stated),inactive,inactive,–,–
COc1cccc([C@H](O)C2CCN(CCc3ccc(F)cc3)CC2)c1OC,inactive,inactive,–,–
CCN(CC)CCOC(=O)c1ccc(N)cc1,inactive,inactive,–,–
CN1CCC(=C2c3ccccc3Sc3ccccc32)CC1,inactive,inactive,–,–
CCOc1ccccc1C(N)=O,inactive,inactive,–,–
CCSCC,inactive,inactive,–,–
CC(=O)Oc1ccc([N+](=O)[O-])cc1CCl,inactive,inactive,–,–
CC(C)(O)C#CC(C)(C)O,inactive,inactive,–,–
C=CC(C)=CCC=C(C)C,inactive,inactive,–,–
N[C@@H](C(=O)N[C@@H]1C(=O)N2C(C(=O)O)=C(Cl)CS[C@H]12)c1ccccc1,–,–,0.002% [at 8.39 µM],8.3% [at 8.39 µM]
Cc1c(N)cccc1Cl,inactive,inactive,–,–
C=C(C)C(=O)OCC(C)(C)COC(=O)C(=C)C,inactive,inactive,–,–
CC(C)CCCO,inactive,inactive,–,–

SMILES,Potency [1],Potency [2],"viability change, negative = cytotoxic [1]","activity change, negative = cytotoxicity [2]"
O=C(O)c1ccco1,inactive,inactive,–,–
COc1ccccc1Oc1c(NS(=O)(=O)c2ccc(C(C)(C)C)cc2)nc(-c2ncccn2)nc1OCCO,inactive,inactive,–,–
Cc1cc(OI)c(C(C)C)cc1-c1cc(C(C)C)c(OI)cc1C,inactive,inactive,–,–
O=C1CCCCCN1,inactive,inactive,–,–
CCCCC(CC)COC(=O)CCCCC(=O)OCc1ccccc1 (configuration not stated),inactive,inactive,–,–
C=C(C)C(=O)OCCNC(C)(C)C,inactive,inactive,–,–
CO[Si](CCC1CCC2OC2C1)(OC)OC (configuration not stated),inactive,inactive,–,–
C[C@H](N)C(=O)N[C@@H](C)C(=O)NC1[C@H]2CN(c3nc4c(cc3F)c(=O)c(C(=O)O)cn4-c3ccc(F)cc3F)C[C@@H]12 (some centres not stated),inactive,inactive,–,–
Oc1cccc2[nH]ccc12,inactive,inactive,–,–
O=C(O)Cc1csc(-c2ccc(Cl)cc2)n1,inactive,inactive,–,–
CCCCC(=O)O[C@]1(C(=O)CO)[C@@H](C)C[C@H]2[C@@H]3CCC4=CC(=O)C=C[C@]4(C)[C@@]3(F)[C@@H](O)C[C@@]21C,inactive,inactive,–,–
Cc1cccc(S(=O)(=O)O)c1C,inactive,inactive,–,–
c1ccc2c(c1)CCc1ccccc1N2,inactive,inactive,–,–
Cc1oc(-c2ccccc2)nc1CCOc1cccc2c1ccn2CCC(=O)O,inactive,inactive,–,–
N#CC1(O)CCCCC1,inactive,inactive,–,–
C[C@]12CC[C@@H]3c4ccc(O)cc4CC[C@H]3[C@@H]1C[C@@H](O)[C@@H]2O,inactive,inactive,–,–
NC(=O)Nc1ccc(Cl)cc1,inactive,inactive,–,–
N=C1C=CC(=C(c2ccc(N)cc2)c2ccc(N)cc2)C=C1,50.8 µM (active),inactive,–,–
O=C(O)O,–,–,7.81% [at 8.39 µM],-5.94% [at 8.39 µM]
NC(=O)c1cccc([N+](=O)[O-])c1,inactive,inactive,–,–
CCn1cc(C(=O)O)c(=O)c2cc(F)c(N3CCNCC3)cc21,inactive,inactive,–,–
O=C(O)Cc1ccc(OCCNC[C@H](O)c2ccccc2)cc1,inactive,inactive,–,–
CC(C)SCc1ccco1,inactive,inactive,–,–
CC[N+](CC)(CC)CCOC(=O)C(C1CCCC1)C1CCCC1,inactive,inactive,–,–

SMILES,Potency [1],Potency [2],"viability change, negative = cytotoxic [1]","activity change, negative = cytotoxicity [2]"
CC(=O)O[C@@H]1CC2C3CCc4cc(OC(=O)c5ccccc5)ccc4C3CCC2(C)[C@H]1OC(C)=O (some centres not stated),inactive,inactive,–,–
CS(=O)(=O)Nc1ccc([N+](=O)[O-])cc1Oc1ccccc1,inactive,inactive,–,–
Cc1oc2c(NC(=O)c3c(Cl)cccc3Cl)cccc2c1C(C)(C)O,inactive,inactive,–,–
Cc1cc(NC(=O)C2=C(O)c3ccccc3S(=O)(=O)N2C)no1,inactive,inactive,–,–
CO[Si](CCCOCC1CO1)(OC)OC (configuration not stated),inactive,inactive,–,–
Cc1ccc(O)c(-n2nc3ccccc3n2)c1,inactive,inactive,–,–
Cc1nc2n(c(=O)c1CCN1CCC(c3noc4cc(F)ccc34)CC1)CCCC2,inactive,inactive,–,–
Cc1ccc(-c2ncc(Cl)cc2-c2ccc(S(C)(=O)=O)cc2)cn1,inactive,inactive,–,–
CCCCCCCCCCCC(=O)OCC(O)CO (configuration not stated),inactive,inactive,–,–
CC#N,inactive,inactive,–,–
Cc1cc(Nc2ccc(O)cc2)ccc1N,inactive,inactive,–,–
O=C(O)c1ccccc1C(=O)Nc1ccc(S(=O)(=O)Nc2nccs2)cc1,inactive,inactive,–,–
CCCCCCCCCC#N,inactive,inactive,–,–
O=C(OCC1CCC2OC2C1)C1CCC2OC2C1 (configuration not stated),inactive,inactive,–,–
O=C1CCCCCO1,inactive,inactive,–,–
O=C(OCc1ccccc1)C(=O)OCc1ccccc1,inactive,inactive,–,–
CCOCC(=O)O,inactive,inactive,–,–
CN1CCN(N)CC1,inactive,inactive,–,–
[Cl][Eu]([Cl])[Cl],inactive,inactive,–,–
OCC(CO)(CO)CO,inactive,inactive,–,–
CCCCCCCCCCCCCCCC(=O)OCC,inactive,inactive,–,–
CC(=O)c1ccccc1O,inactive,inactive,–,–
Cc1ccc([N+](=O)[O-])cc1N,inactive,inactive,–,–
Oc1ccc(Cc2ccccc2O)cc1,inactive,inactive,–,–

SMILES,Potency [1],Potency [2],"viability change, negative = cytotoxic [1]","activity change, negative = cytotoxicity [2]"
CCC/C=C(\C=O)CC,inactive,inactive,–,–
O=C1CCCC1,inactive,inactive,–,–
C=CCCCCCCCCCC,inactive,inactive,–,–
CCOC(=O)/C=C/C(=O)OCC,inactive,inactive,–,–
CC(O)C#CC(C)O (configuration not stated),inactive,inactive,–,–
CCc1nnc(NS(=O)(=O)c2ccc(N)cc2)s1,inactive,inactive,–,–
CC[C@H](c1ccc(O)cc1)[C@@H](CC)c1ccc(O)cc1,inactive,inactive,–,–
CN1CC(=O)N/C1=N/C(=O)Nc1cccc(Cl)c1,inactive,inactive,–,–
CN(C)CCCN(C)C,–,–,8.18% [at 8.39 µM],-2.69% [at 8.39 µM]
O=Cc1cc(O)ccc1Br,inactive,inactive,–,–
COC(=O)CC(C(C)=O)C(=O)OC (configuration not stated),inactive,inactive,–,–
O=Cc1c(Cl)cccc1Cl,inactive,inactive,–,–
OCCOCCN1CCN(C(c2ccccc2)c2ccc(Cl)cc2)CC1 (configuration not stated),inactive,inactive,–,–
OCCCS,inactive,inactive,–,–
O=C(c1ccccc1)c1ccc(Cl)cc1,inactive,inactive,–,–
CC1(C)CO[C@@H](CC(=O)O)CN1,inactive,inactive,–,–
O=C(Oc1cccc2cccnc12)c1ccccc1,inactive,inactive,–,–
C[C@@H]1CCC[C@H](C)N1CCCC(O)(c1ccccc1)c1ccccn1 (some centres not stated),inactive,inactive,–,–
N#Cc1ccccc1C#N,inactive,inactive,–,–
Nc1ccccc1Nc1ccccc1,inactive,inactive,–,–
ClC1=C(Cl)C1(Cl)Cl,inactive,inactive,–,–
Nc1ccn([C@@H]2O[C@H](CO)[C@@H](O)C2(F)F)c(=O)n1,inactive,inactive,–,–
CCCCCCCCCCCCCCCC[N+](C)(C)CC,57.1 µM (active) and 26.6 µM (active),54.6 µM (active) and 26.6 µM (active),–,–
CCCCCCCCCCCCCCCC(=O)OC,–,–,14.8% [at 18.9 µM],-20.6% [at 18.9 µM]

SMILES,Potency [1],Potency [2],"viability change, negative = cytotoxic [1]","activity change, negative = cytotoxicity [2]"
C=CCOc1c(Br)cc(C(C)(C)c2cc(Br)c(OCC=C)c(Br)c2)cc1Br,inactive,inactive,–,–
CC(=O)Oc1ccccc1C(=O)O,inactive,inactive,–,–
C[C@H]1[C@H](NC(=O)/C(=N/OC(C)(C)C(=O)O)c2csc(N)n2)C(=O)N1S(=O)(=O)O (stereo in doubt),inactive,inactive,–,–
NC(=O)NC(=O)Cc1ccccc1,inactive,inactive,–,–
CC(=O)OCCN(CCOC(C)=O)c1ccc(N=Nc2ccc([N+](=O)[O-])cc2C#N)cc1,inactive,inactive,–,–
CC(=O)CC(C)=O,inactive,inactive,–,–
COC(C)COC(C)COC(C)CO (configuration not stated),inactive,inactive,–,–
NC(N)=NC(=O)Cc1c(Cl)cccc1Cl,inactive,inactive,–,–
C=COCCOCCOCCOC=C,inactive,inactive,–,–
OC[C@H]1O[C@@H](Oc2ccc(O)cc2)[C@H](O)[C@@H](O)[C@@H]1O,inactive,inactive,–,–
CNCCCC1c2ccccc2C=Cc2ccccc21,inactive,inactive,–,–
CCC(CC)(CC(=O)Nc1cccc(/C=C/c2nc(C3CCC3)cs2)c1)C(=O)O,inactive,inactive,–,–
CC(C)Cc1ccc(C(C)C(=O)OCc2ccccn2)cc1 (configuration not stated),inactive,inactive,–,–
N#CCN(CC#N)CCN(CC#N)CC#N,inactive,inactive,–,–
CC(C)(C)CC(C)(C)c1ccc(Nc2ccc(C(C)(C)CC(C)(C)C)cc2)cc1,–,–,-5.06% [at 8.39 µM],6.62% [at 8.39 µM]
Clc1ccc2c(c1)C(N1CCNCC1)=Nc1ccccc1O2,inactive,inactive,–,–
Sc1nc2ccccc2s1,inactive,inactive,–,–
C/C=C/c1ccc(O)c(OC)c1,inactive,inactive,–,–
c1ccc2sc(SN(C3CCCCC3)C3CCCCC3)nc2c1,inactive,inactive,–,–
COc1cc(/C=C/C(N)=O)cc(OC)c1OC,inactive,inactive,–,–
